Here are results for 32 compounds from PubChem BioAssay (NCI).

This is part of a sample that, as a whole, favours compounds with a hit. Of some 83,000 tested, about 20% had one in any assay.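 Each cell line was grown in a 96-well plate and treated with one concentration of compound for 48 hours. Values below 10 were considered active.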 Unmarked numbers belong to inactive results. Active and inactive are the calls of the source.

Common to all, as to experiment: NCI-60 one-dose screen, 48 h (100 = growth as untreated, 0 = no growth, -100 = all killed)
One test deals with HL-60(TB) leukemia. Particulars: 10 µM unless noted.
A further test has as its system NCI-H226 lung. Particulars: 10 µM.
The subject of a further test is NCI-H322M lung. To be noted: 10 µM.
The subject of a further test is HOP-62 NSCLC. Particulars: 10 µM.
Another test deals with NCI-H460 lung. Particulars: 10 µM.
A further test deals with A549/ATCC NSCLC. To be noted: 10 µM.
In a further test the test system is 786-0 renal. To be noted: 10 µM.
The test system of a further test is COLO 205 colon. Particulars: 10 µM.
The next test has as its system DU-145 prostate. Particulars: 10 µM.
A further test deals with SF-268 CNS. To be noted: 10 µM.
The next test has as its system SF-295 CNS. To be noted: 10 µM.
The subject of another test is SF-539 CNS. Particulars: 10 µM.
For a further test, the system named is HCT-15 colon. Particulars: 10 µM.
A further test has as its system HT29 colon. To be noted: 10 µM.
The test system of the next test is SNB-75 CNS. Particulars: 10 µM.
The next test has as its system SNB-19 CNS. Particulars: 10 µM.
In a further test the test system is PC-3 prostate. Particulars: 10 µM.
In a further test the test system is EKVX NSCLC. Particulars: 10 µM.
For a further test, the system named is UO-31 renal. Particulars: 10 µM.
The subject of another test is ACHN renal. Particulars: 10 µM.

`COc1cc2cc(Oc3ccc(NC(=O)c4cccc(C(F)(F)F)c4)cc3)c(C)nc2cc1OCCN(C)C`: in the test with HL-60(TB) leukemia, the growth was 97.2%.

As for `O=C(CSc1nnc(-c2cccs2)n1-c1ccccc1)Nc1ccccc1`, the growth in the test with HL-60(TB) leukemia is 76%. Take `COc1ccc2[nH]cc(/C=N/Nc3ccnc4cc(Cl)ccc34)c2c1`: in the test with HL-60(TB) leukemia, the growth was -56.1% (active).

For the compound `O=C(CCn1c[n+](CC(=O)c2ccc(F)cc2)c2ccccc21)Nc1cccc2cccnc12`, the growth in the test with HL-60(TB) leukemia was 36.7%.

As for `O=S(=O)(NCCCNc1nccc(-n2cnc3ccccc32)n1)c1ccc(C(F)(F)F)cc1`, the growth in the test on HL-60(TB) leukemia is 101%. In the case of `CNCCN(C)c1ccc(Nc2cc(NC3CC3)n3ncc(C#N)c3n2)cc1NC(C)=O`, the growth in the test with HL-60(TB) leukemia is -7.57% (active). For `COc1cc2cc(Oc3ccc(NC(=O)c4cccc(C(F)(F)F)c4)cc3)c(C)nc2cc1OCCN1CCCCC1`, the growth in the test with HL-60(TB) leukemia was -51.6% (active).

On to `N#Cc1cnc2ccc(-c3cnc4n[nH]nc4c3)cc2c1N1CCc2cc(F)c(Cl)cc21`, for which the growth in the test with HL-60(TB) leukemia is 20.2%.

For `Cc1ccc(S(=O)(=O)NCCCNc2nccc(-c3[nH]c(-c4ccccc4)nc3-c3ccc(F)c(O)c3)n2)cc1`, the growth in the test on HL-60(TB) leukemia was 82.4%. In the case of `CC1(C)CC[C@]2(C(=O)N3CCOCC3)CC[C@]3(C)C(=CC[C@@H]4[C@@]5(C)C/C(=C/c6ccco6)C(=O)C(C)(C)[C@@H]5CC[C@]43C)[C@@H]2C1`, in the test with HL-60(TB) leukemia, the growth was 57.2%. On the same count and under the same terms, the result for `Cn1ccnc1C(=O)/C=C/c1ccc(NC(=O)Nc2ccc(Cl)cc2)cc1` reads 44.2%; that for `O=C(CN1CCN(c2cc(=O)n(-c3ccccc3)c3ccccc23)CC1)Nc1nc(-c2ccccc2)cs1`, 37.1%; that for `CC1=C(C)C(=O)C(Nc2cccc(C(F)(F)F)c2)=C(Br)C1=O`, 54.7%. As for `O=S(=O)(NCCCNc1nccc(-c2[nH]c(-c3ccccc3)nc2-c2ccc(Cl)c(O)c2)n1)c1cccc2ccccc12`, in the test with HL-60(TB) leukemia, the growth was 9.79% (active). Regarding `O=C(N/N=C/c1ccc(Cl)s1)c1[nH]c2ccc(Br)cc2c1-c1ccccc1`, in the test on HL-60(TB) leukemia, the growth was -44.1% (active). Turning to `CSc1nccc(-c2c(-c3ccc(F)c(OCc4ccc(F)cc4)c3)nc3sccn23)n1`, the growth with HL-60(TB) leukemia is 78%. On to `CN1CCC(n2cc(Nc3ncc4c(=O)n(-c5c(Cl)cccc5Cl)cc(Br)c4n3)cn2)CC1`, for which, in the test on HL-60(TB) leukemia, the growth is -13.8% (active). Consider `COc1ccccc1C(=O)Nc1cccc2c1C(=O)C(=O)C=C2`, for which the growth in the test with HL-60(TB) leukemia is 9.19% (active). As to `CCOC(=O)C(=O)Nc1ccc2c(ccn2C(=O)c2cccc(F)c2)c1`, the growth in the test on HL-60(TB) leukemia was 99.2%. Regarding `Oc1cccc2ccc(-c3nnc(SCc4ccc(O)c5ncccc45)n3-c3ccccc3)nc12`, the growth in the test with HL-60(TB) leukemia was 3.4% (active). The same measure, in the same setting: then `O=S(=O)(NC1c2ccccc2C[C@H]1O)c1ccc(Cl)cc1Cl` (stereo partly specified), with 98.1%; and `CCCn1cnc2c(c1=N)C(c1ccc(Cl)cc1)c1sc3c(CC)cccc3c1O2` (stereo unspecified), with 0.217% (active).

Turning to `CCN1CCN(c2cc(C(=O)Nc3nc4ccc(Oc5ccnc(C(=O)NC)c5)cc4s3)cc(C(F)(F)F)c2)CC1`, the growth with HL-60(TB) leukemia is 18.7%.

As to `NC(=O)c1cc(-c2ccc3ncnc(N4CCc5cc(F)c(Cl)cc54)c3c2)cnc1N`, the growth in the test on HL-60(TB) leukemia was -4.97% (active). As for `C/C(=C(/c1ccc(Cl)cc1)c1ccc(OCCN)cc1)c1ccc(C)cc1`, in the test on HL-60(TB) leukemia, the growth is 102%.

With `O=C(NCCCNc1cc(-c2cn(-c3ccccc3)nc2-c2cccc(O)c2)ccn1)Nc1cc(C(F)(F)F)cc(C(F)(F)F)c1`, the growth in the test on HL-60(TB) leukemia is 71.9%.

`NS(=O)(=O)c1cccc(Nc2nc(SCC(=O)c3ccc(Br)cc3)nc3ccccc23)c1`: the growth in the test with HL-60(TB) leukemia is 79.1%. Regarding `O=S(=O)(Oc1ccc(-c2cn3ccsc3n2)cc1)c1cccc(C(F)(F)F)c1`, the growth with HL-60(TB) leukemia is 101%. Consider `CC(C)(C)n1nnnc1C(Nc1nccs1)c1cc2cccc3ccc4cccc1c4c32` (stereo unspecified), for which the growth with HL-60(TB) leukemia is 90.2%. On the same count and under the same terms, then `Nc1nc(Nc2ccccc2SSc2ccccc2Nc2nc(N)nc(-c3ccc4ccccc4c3)n2)nc(-c2ccc3ccccc3c2)n1`, with 112%; and `O=C1c2c(c3c4cccnc4[nH]c3c3ccc4ccccc4c23)C(=O)N1CCN1CCCCC1`, with 35.4%. `COc1cc(OC)c(S(=O)(=O)N(CCCl)CCCl)cc1C(=O)/C=C/c1ccc(Cl)cc1`: the growth in the test on NCI-H226 lung is 78.9%; in the test with NCI-H322M lung, 71.9%; with HOP-62 NSCLC it was 91.7%; in the test with NCI-H460 lung, 77.7%; in the test on A549/ATCC NSCLC it was 71.5%; in the test on 786-0 renal, 64.4%. For the same compound, the growth is 101% with COLO 205 colon; 68.8% in the test with DU-145 prostate; 73.2% in the test with SF-268 CNS; 88.7% in the test on SF-295 CNS; 51.3% with SF-539 CNS; 31.6% in the test with HCT-15 colon. Besides, the growth is 79.5% in the test with HT29 colon; 37.8% in the test with SNB-75 CNS; 65.2% with SNB-19 CNS; 70.3% in the test with PC-3 prostate; 85.5% in the test on EKVX NSCLC; 66.9% in the test with UO-31 renal. For the same compound, the growth with ACHN renal was 65.3%; in the test on HL-60(TB) leukemia, 49.4%.
